Records with an inconclusive call do not appear. Active and inactive are the calls of the source. Unless noted, no stated cut-off is given here; in the data, active means inhibition above about 80%; inactive means the rest.
What was measured:
[1] = growth inhibition of DIPG glioma cells, dose response, cell-based, SU-DIPG-XVII, MIPE5.0, CellTiter-Glo, qHTS (AID 1347060; cut-off not given, nearly all actives have AC50 up to about 26 µM;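 on AC50: cells exposed to compound for 48 hours before viability readout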); settings: SU-DIPG-XVII viability, CellTiter-Glo ATP luminescence
[2] = growth inhibition of DIPG glioma cells, dose response, cell-based, SU-DIPG-XIII, MIPE5.0, CellTiter-Glo, qHTS (AID 1347064; cut-off not given, nearly all actives have AC50 up to about 23 µM;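 on AC50: cells exposed to compound for 48 hours before the viability read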); settings: SU-DIPG-XIII viability, CellTiter-Glo ATP luminescence
[3] = viability loss in pontine glioma line – cell-based, SU-DIPG-XXV, MIPE5.0, CellTiter-Glo, qHTS, dose response (AID 1347065; cut-off not given, nearly all actives have AC50 up to about 26 µM;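 further: cells exposed to compound for 48 hours before ATP readout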); settings: CellTiter-Glo ATP luminescence
[4] = JHH-DIPG-1 glioma cell viability, MIPE5.0 library, CellTiter-Glo luminescence, qHTS (AID 1347067; cut-off not given, nearly all actives have AC50 up to about 26 µM;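 further: cells exposed to compound for 48 hours before readout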); settings: JHH-DIPG-1 glioma viability, CellTiter-Glo ATP luminescence
[5] = SU-DIPG-XXV glioma cell viability, MIPE5.0 library, qHTS (AID 1347068; cut-off not given, nearly all actives have IC50 up to about 30 µM)
[6] = LFS_MB_P medulloblastoma growth inhibition, cell-based, chromothripsis tumors, cisplatin or BGB combos (AID 1671449); settings: LFS_MB_P medulloblastoma cells;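 further: cells exposed for 96 hours; 0% = vehicle DMSO and 100% = killing by high DMSO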
[7] = HDN33 neuroblastoma growth inhibition, cell-based, chromothripsis tumors, cisplatin or BGB combos (AID 1671450); settings: HDN33 neuroblastoma cells, stronger effect = higher value;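 further: cells exposed to compound for four days; 0% = vehicle DMSO and 100% = cell killing by high DMSO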
[8] = ICB984 medulloblastoma cell growth inhibition, synergistic combos for chromothripsis tumors, cisplatin or BGB combos (AID 1671451; call rule not given here;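 further: cells exposed for 96 hours before readout; 0% = vehicle DMSO and 100% = killing by high DMSO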); settings: ICB984 medulloblastoma cells, drug combinations, stronger effect = higher value
[9] = LFS_MB_1R medulloblastoma cell growth inhibition, synergistic combos for chromothripsis tumors, cisplatin or BGB combos (AID 1671452); settings: LFS_MB_1R medulloblastoma cells, stronger effect = higher value;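 further: cells exposed for 96 hours before readout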
[10] = HTB85 osteosarcoma cell growth inhibition, synergistic combos for chromothripsis tumors, BGB or cisplatin IC20 combos (AID 1671453); settings: HTB85 osteosarcoma cells, drug combinations, stronger effect = higher value;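 further: cells exposed for 96 hours before readout; 0% = vehicle DMSO and 100% = high DMSO killing control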
[11] = CRL2098 osteosarcoma cell growth inhibition, synergistic combos for chromothripsis tumors, BGB or cisplatin IC20 combos (AID 1671454); settings: CRL2098 osteosarcoma cells, drug combinations, stronger effect = higher value;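 further: cells exposed for 96 h before readout; 0% = vehicle DMSO and 100% = killing by high DMSO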
[12] = HD-MB03 medulloblastoma cell growth inhibition, synergistic combos for chromothripsis tumors, BGB or cisplatin IC20 combos (AID 1671455; in the data active means inhibition above about 83%;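 further: 0% = vehicle DMSO and 100% = high DMSO as cytotoxic control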); settings: HD-MB03 medulloblastoma cells, stronger effect = higher value
[13] = UWB1.289 ovarian carcinoma cell growth inhibition, synergistic combos for chromothripsis tumors, BGB or cisplatin combos (AID 1671456); settings: UWB1.289 ovarian carcinoma cells, stronger effect = higher value;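 further: cells exposed to compound for four days; 0% = vehicle DMSO and 100% = killing by high DMSO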
[14] = LFS_MB_2R medulloblastoma cell growth inhibition, synergistic combos for chromothripsis tumors, cisplatin combos (AID 1671457); settings: LFS_MB_2R medulloblastoma cells, stronger effect = higher value;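 further: cells exposed to compound for four days before readout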
[15] = MDA-MB-436 breast carcinoma cell growth inhibition, synergistic combos for chromothripsis tumors, BGB or cisplatin combos (AID 1671458; call rule not given here;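 further: cells exposed for 96 hours; 0% = vehicle DMSO and 100% = killing by high DMSO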); settings: MDA-MB-436 breast carcinoma growth inhibition, drug combinations, stronger effect = higher value
[16] = UWB1.289_BRCA1 ovarian cancer growth, cell-based, BGB or cisplatin combinations (AID 1671459); settings: UWB1.289 BRCA1 ovarian carcinoma, drug combinations, stronger effect = higher value
[17] = human astrocyte viability loss, single and combined drugs, cytotoxicity control for chromothriptic childhood tumor combination screen, cell-based, BGB or cisplatin IC20 combos (AID 1671460); settings: Human astrocytes, drug combinations, stronger effect = higher value;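 further: cells exposed to compounds for 96 hours before viability readout; 0% = vehicle and 100% = killing control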
[18] = growth inhibition of BT084 medulloblastoma cells, cell-based, ICGC_MB145, cisplatin and BGB IC40 combos (AID 1671461); settings: drug combinations, stronger effect = higher value;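 further: cells exposed to drugs for 96 hours; 0% = vehicle DMSO and 100% = high DMSO full killing control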
[19] = growth inhibition of RCMB18 medulloblastoma cells, cell-based, cisplatin and BGB IC40 combos (AID 1671462); settings: stronger effect = higher value;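 further: cells exposed to compound for four days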
[20] = growth inhibition of CRL1545 osteosarcoma cells, cell-based, cisplatin and BGB IC20 combos (AID 1671464); settings: stronger effect = higher value;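 further: cells exposed to compound for 96 hours before readout; 0% = vehicle DMSO and 100% = high DMSO killing control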
[21] = survival rescue of mitochondrial mutant cells in low glucose, primary screen, MELAS cybrids, Rieske KO mouse fibroblasts, CellTiter-Glo (AID 1508586;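 active means mean z-score across replicates of 1.96 or higher in either the MELAS or the Rieske mutant cell line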;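 further: z relative to plate mean and SD of compound and empty wells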)
[22] = molecular target: NAD(+) hydrolase SARM1 (Homo sapiens) (UniProt Q6SZW1); assay: SARM1 TIR NADase inhibitors, cell lysate, NAD-Glo luminescence (AID 1508614;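 active means compound whose remaining NAD level is above about 45 nM, limit read from the data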); settings: SAM-TIR HEK293T lysate NADase, at 1 µM, stronger effect = higher value
[23] = growth inhibition of DIPG glioma cells, dose response, cell-based, JHH-DIPG-1, MIPE4.0, CellTiter-Glo, qHTS (AID 1347062; cut-off not given, nearly all actives have AC50 up to about 27 µM); settings: JHH-DIPG-1 viability, CellTiter-Glo ATP luminescence
[24] = growth inhibition of DIPG glioma cells, dose response, cell-based, SU-DIPG-IV, MIPE4.0, CellTiter-Glo, qHTS (AID 1347063; cut-off not given, nearly all actives have AC50 up to about 30 µM;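 further: compound exposure lasted 48 hours before the viability readout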); settings: SU-DIPG-IV viability, CellTiter-Glo ATP luminescence
[25] = SU-DIPG-VI glioma cell viability, MIPE4.0 library, CellTiter-Glo luminescence, qHTS (AID 1347066; cut-off not given, nearly all actives have AC50 up to about 30 µM;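 further: cells exposed to compound for 48 hours before readout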); settings: CellTiter-Glo ATP luminescence
[26] = measured here: combination with BGB IC40, at 0.05 µM
[27] = measured here: with BGB IC20 combination, at 0.5 µM
[28] = measured here: with cisplatin IC20 combination, at 0.5 µM
[29] = measured here: combination with cisplatin, at 0.5 µM
[30] = measured here: combination with cisplatin, at 5 µM

Chain of NAD(+) hydrolase SARM1 (Homo sapiens) (Q6SZW1 whole entry, looked up): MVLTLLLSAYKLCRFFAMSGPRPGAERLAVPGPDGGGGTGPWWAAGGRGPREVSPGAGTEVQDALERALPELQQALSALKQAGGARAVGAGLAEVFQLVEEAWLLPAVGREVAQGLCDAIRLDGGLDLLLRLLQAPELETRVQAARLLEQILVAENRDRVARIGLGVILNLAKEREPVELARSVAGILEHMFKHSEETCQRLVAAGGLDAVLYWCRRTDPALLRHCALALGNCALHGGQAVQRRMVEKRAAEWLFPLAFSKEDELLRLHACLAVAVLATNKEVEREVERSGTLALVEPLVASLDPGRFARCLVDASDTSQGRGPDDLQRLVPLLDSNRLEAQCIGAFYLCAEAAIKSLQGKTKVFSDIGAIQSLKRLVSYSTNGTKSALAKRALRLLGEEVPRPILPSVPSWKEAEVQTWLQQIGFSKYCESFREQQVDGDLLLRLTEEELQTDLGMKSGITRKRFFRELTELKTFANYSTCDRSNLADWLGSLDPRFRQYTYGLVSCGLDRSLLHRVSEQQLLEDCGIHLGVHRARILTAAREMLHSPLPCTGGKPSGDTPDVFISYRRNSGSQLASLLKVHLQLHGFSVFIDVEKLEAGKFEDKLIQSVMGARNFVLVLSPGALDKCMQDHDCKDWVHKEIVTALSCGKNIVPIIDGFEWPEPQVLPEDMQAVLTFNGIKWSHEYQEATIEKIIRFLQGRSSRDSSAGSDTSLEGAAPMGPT

Cn1c(COP(=O)(NCCBr)NCCBr)cnc1[N+](=O)[O-]
AC50 [1]: 20900 nM (active)
outcome [2]: inactive
outcome [3]: inactive
outcome [4]: inactive
outcome [5]: inactive
inhibition ([6]; at 0.5 µM, stronger effect = higher value): 16.6% (inactive)
inhibition ([6]; measured here: combination with BGB IC20, at 0.005 µM): -38.7%
inhibition ([6]; measured here: combination with BGB IC40, at 0.005 µM): -32.5%
inhibition [6, 26]: -39.8%
inhibition ([6]; measured here: combination with cisplatin, at 0.5 µM, stronger effect = higher value): 62.9%
inhibition ([6]; measured here: combination with cisplatin, at 5 µM, stronger effect = higher value): -58.8%
inhibition ([7]; BGB combo, at 5 µM): 19.8%
inhibition ([7]; at 0.5 µM): -18.8% (inactive)
inhibition ([7]; cisplatin combo, at 5 µM): 19.2%
inhibition [7, 27]: -21.2%
inhibition [7, 28]: -10.2%
inhibition ([7]; single agent, at 5 µM): 80.3%
inhibition ([8]; BGB IC20 combo, at 0.005 µM): -13.2%
inhibition ([8]; BGB IC40 combo, at 0.005 µM): -25.1%
inhibition ([8]; BGB IC40 combo, at 0.05 µM): -34.6%
inhibition ([8]; at 0.5 µM): -26% (inactive)
inhibition ([8]; cisplatin combo, at 0.05 µM): -39.4%
inhibition ([8]; cisplatin combo, at 0.5 µM): -24.4%
inhibition ([8]; cisplatin combo, at 5 µM): -33.7%
inhibition ([8]; measured here: 5 uM single agent, at 5 µM): -29.2%
inhibition ([9]; at 0.5 µM): -28.2% (inactive)
inhibition [9, 26]: -23.6%
inhibition [9, 29]: -60.8%
inhibition [9, 30]: 3.76%
inhibition ([10]; at 0.5 µM): -13.1% (inactive)
inhibition ([10]; measured here: with BGB IC20, at 0.5 µM): -24.6%
inhibition ([10]; measured here: with BGB IC20, at 5 µM): 10.3%
inhibition ([10]; measured here: with cisplatin IC20, at 0.5 µM): -0.449%
inhibition ([10]; measured here: with cisplatin IC20, at 5 µM): 2.49%
inhibition ([10]; single agent, at 5 µM): 1.71%
inhibition ([11]; at 0.5 µM): -67.6% (inactive)
inhibition ([11]; measured here: combination with BGB at IC20, at 0.5 µM): -30.9%
inhibition ([11]; measured here: combination with cisplatin at IC20, at 0.5 µM): -117%
inhibition ([12]; at 0.5 µM): -3.14% (inactive)
inhibition ([12]; measured here: combo with BGB at IC20, at 0.5 µM): -10.4%
inhibition ([12]; measured here: combo with cisplatin at IC20, at 0.5 µM): 4.61%
inhibition ([13]; at 0.5 µM): 3.29% (inactive)
inhibition ([13]; measured here: inhibition with BGB combination, at 0.05 µM): -25.1%
inhibition ([13]; measured here: inhibition with cisplatin combination, at 0.05 µM): -14.8%
inhibition ([14]; at 0.5 µM): -29.8% (inactive)
inhibition [14, 29]: -33.9%
inhibition [14, 30]: -23.3%
inhibition ([15]; at 0.5 µM): -13.5% (inactive)
inhibition ([15]; measured here: BGB combination, at 0.5 µM): -12%
inhibition ([15]; measured here: BGB combination, at 5 µM): 10.1%
inhibition ([15]; measured here: cisplatin combination, at 0.5 µM): -29.2%
inhibition ([15]; measured here: cisplatin combination, at 5 µM): 7.72%
inhibition ([16]; BGB combination, concentration series, at 5 µM): -3.84%
inhibition ([16]; at 0.5 µM): -16% (inactive)
inhibition ([16]; cisplatin combination, concentration series, at 5 µM): -17.2%
inhibition ([17]; at 0.5 µM): -2.6% (inactive)
inhibition ([17]; measured here: combo with BGB IC20, at 0.5 µM): -17%
inhibition ([17]; measured here: combo with cisplatin IC20, at 0.5 µM): 9.13%
inhibition ([18]; at 0.5 µM): -25.1% (inactive)
inhibition ([18]; cisplatin combination, at 0.5 µM): -38.4%
inhibition ([18]; cisplatin combination, at 5 µM): -11.7%
inhibition ([18]; measured here: BGB IC40 combination 0.05 uM, at 0.05 µM): 14.8%
inhibition ([18]; single agent, at 5 µM): -36.3%
inhibition ([19]; at 0.5 µM): -3.65% (inactive)
inhibition ([19]; cisplatin combo, at 5 µM): 1.65%
inhibition ([19]; measured here: BGB IC40 combination, at 0.05 µM): -12.5%
inhibition [19, 29]: 13.3%
inhibition ([19]; single agent, at 5 µM): -38.1%
inhibition ([20]; at 0.5 µM): -36.2% (inactive)
inhibition [20, 27]: -10%
inhibition [20, 28]: -51.7%
inhibition ([20]; single agent, at 0.05 µM): -14%
inhibition ([20]; single agent, at 5 µM): 52.6%

C[C@@H]1O[C@@H](O[C@@H]2C=C3CC[C@@H]4[C@H](CC[C@]5(C)[C@@H](c6ccc(=O)oc6)CC[C@]45O)[C@@]3(C)CC2)[C@H](O)[C@H](O)[C@H]1O
AC50 [1]: 14.8 nM (active)
AC50 [2]: 16.6 nM (active)
AC50 [3]: 18.6 nM (active)
AC50 [4]: 11.8 nM (active)
z-score ([21]; MELAS cybrid survival, CellTiter-Glo 48 h, stronger effect = higher value): 1.14 (inactive)
z-score ([21]; Rieske KO mouse fibroblast survival, CellTiter-Glo 72 h): -0.344
remaining NAD [22]: 10 nM (inactive)

COc1cc2c(cc1F)C(c1ccccc1Cl)=Nc1c(n[nH]c1C)N2
AC50 [1]: 5250 nM (active)
AC50 [3]: 13200 nM (active)
AC50 [4]: 14800 nM (active)
outcome [5]: inactive

CCN1C[C@]2(OC(=O)c3ccccc3NC(C)=O)CC[C@H](OC)[C@@]34[C@@H]2C[C@@H]([C@@H]13)[C@@]1(O)C[C@H](OC)[C@H]2C[C@@H]4[C@]1(O)[C@H]2OC
outcome [1]: inactive
outcome [23]: inactive
outcome [24]: inactive
outcome [2]: inactive
outcome [3]: inactive
outcome [25]: inactive
outcome [4]: inactive
outcome [5]: inactive

Source: PubChem BioAssay
